# Measured values as given in article PMC4336329 (PLoS ONE, 2015).
# Screen size: about 310,000 compounds; about 14,000 (4.5%) showed an effect of 50% or more. The effect is printed as a negative number. Only a selection was taken, and strong results are over-represented in it overall.
# Target: human ether-à-go-go-related gene (hERG) potassium channel (human, UniProt Q12809)
# Test: primary screen, population patch clamp on CHO cells stably expressing hERG; higher = less effect of the substance
# 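Further: peak tail current of the secondary pulse compared with the same well before compound.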
# Chain of human ether-à-go-go-related gene (hERG) potassium channel (Q12809 whole entry, looked up): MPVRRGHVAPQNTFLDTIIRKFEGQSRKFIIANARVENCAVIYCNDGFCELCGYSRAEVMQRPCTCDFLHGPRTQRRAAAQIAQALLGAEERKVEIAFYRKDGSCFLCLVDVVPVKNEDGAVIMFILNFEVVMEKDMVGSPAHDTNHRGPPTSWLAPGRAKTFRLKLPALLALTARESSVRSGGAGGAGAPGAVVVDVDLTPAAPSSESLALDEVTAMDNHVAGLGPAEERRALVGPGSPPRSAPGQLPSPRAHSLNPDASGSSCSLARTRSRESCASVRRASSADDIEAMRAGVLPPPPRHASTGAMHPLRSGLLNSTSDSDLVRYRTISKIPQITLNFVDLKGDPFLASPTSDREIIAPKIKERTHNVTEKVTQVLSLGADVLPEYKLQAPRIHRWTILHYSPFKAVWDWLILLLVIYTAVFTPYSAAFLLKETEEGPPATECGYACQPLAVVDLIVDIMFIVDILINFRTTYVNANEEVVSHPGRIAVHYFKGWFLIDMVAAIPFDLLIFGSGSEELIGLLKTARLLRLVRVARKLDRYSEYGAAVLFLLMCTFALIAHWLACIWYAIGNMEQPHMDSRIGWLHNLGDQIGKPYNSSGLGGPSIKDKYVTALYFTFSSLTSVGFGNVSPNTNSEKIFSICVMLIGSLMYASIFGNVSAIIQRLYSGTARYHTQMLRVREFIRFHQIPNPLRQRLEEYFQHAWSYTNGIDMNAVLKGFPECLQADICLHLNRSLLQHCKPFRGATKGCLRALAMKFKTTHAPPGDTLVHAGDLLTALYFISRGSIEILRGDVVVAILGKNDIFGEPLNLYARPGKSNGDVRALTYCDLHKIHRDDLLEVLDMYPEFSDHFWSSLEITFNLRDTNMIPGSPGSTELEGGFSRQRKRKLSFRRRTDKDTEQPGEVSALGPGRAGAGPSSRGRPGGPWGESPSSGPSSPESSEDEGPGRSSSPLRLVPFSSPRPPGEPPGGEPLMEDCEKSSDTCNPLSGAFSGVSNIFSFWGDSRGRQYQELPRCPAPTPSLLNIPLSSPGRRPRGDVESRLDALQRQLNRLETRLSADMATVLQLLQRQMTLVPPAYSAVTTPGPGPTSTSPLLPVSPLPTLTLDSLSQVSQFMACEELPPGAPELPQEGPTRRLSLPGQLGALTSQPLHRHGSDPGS
row,SMILES,"hERG current change (%, negative = inhibition) at 10uM [%]"
1,COc1ccc(CN2CCN(Cc3ccc(Br)cc3)CC2)c(OC)c1OC.O=C(O)C(=O)O,-69.7
2,CCOc1ccc(-n2c(SCC(N)=O)nc3c(c2=O)SCC3)cc1,12
3,Cc1ccc(C(=O)CSc2nnc(-c3ccco3)n2Cc2ccccc2)cc1,-17.8
4,CCCOc1ccc(Cn2c(O)cc(=O)[nH]c2=O)cc1,14.1
5,O=C(c1ccco1)N1CCN(C(=O)c2cc(-c3ccncc3)nc3ccc(Br)cc23)CC1,-72.7
6,CCOc1ccc(S(=O)(=O)n2nnc3ccccc32)cc1C,14.6
7,O=C1CC2CS(=O)(=O)CC2N1c1ccc(Cl)cc1Cl (stereo not drawn),5.75
8,COc1ccc(C(=O)C2CCN(C(=O)c3ccco3)CC2)cc1,-13.4
9,CCOc1ccc(Nc2nc(N)c([N+](=O)[O-])c(N3CCN(C)CC3)n2)cc1,-48.3
10,NC(=O)c1ccc(Oc2cccc3cccnc23)c([N+](=O)[O-])c1,-13.4
11,NC(=O)c1ccc(Oc2ccc(Cl)cc2)c([N+](=O)[O-])c1,12.6
12,CCN(CC(=O)Nc1cc(Cl)ccc1C)C(=O)CCOc1ccc(C)cc1,-8.25
13,Nc1c(C(=O)O)cnc2nc(N3CCOCC3)nn12,21.7
14,CCCCCCOC(=O)C(C#N)c1nc2ccccc2nc1N1CCN(C)CC1 (stereo not drawn),-74.7
15,COc1cccc(NC(=O)C(c2ccccc2)N2CCN(CC(=O)N3CCOCC3)CC2)c1 (stereo not drawn),-36.8
16,O=C(O)C(=O)O.OCCN1CCN(c2cc(-c3ccccc3)c3ccccc3n2)CC1,-63.3
17,CC(OC(=O)C1CCCCC1)C(=O)Nc1cccc([N+](=O)[O-])c1 (stereo not drawn),-4.48
18,Cc1ccc(C)c(NC(=O)CN(C)C(=O)c2cccc(S(=O)(=O)N3CCN(Cc4ccccc4)CC3)c2)c1,9.47
19,CCc1noc(C)c1C(=O)OCC(=O)NCc1ccccc1,2.29
20,Cc1ccc(OCc2nc(C#N)c(N3CCCCC3)o2)cc1,-4.24
21,CCOC(=O)c1ccccc1NC(=O)c1cn(-c2ccc(C)c(C)c2)c(=O)c2ccccc12,-2.12
22,COc1ccc2cc(C(C)C(=O)N3CCC(C)CC3)ccc2c1 (stereo not drawn),-71.9
23,CCC(=O)c1ccc(OCC(=O)OCC(=O)N2c3ccccc3NC(=O)C2(C)C)cc1,2.82

row,SMILES,"hERG current change (%, negative = inhibition) at 10uM [%]"
1,COC(=O)C1=C(c2ccc(F)cc2OCc2ccccc2)C[C@@H]2CC[C@H]1N2C(=O)NC1CC1,-10.4
2,O=C(c1cccc(C(F)(F)F)c1)C1CCCN(C(=O)C2CCOCC2)C1 (stereo not drawn),-51.3
3,CCOc1ccc(C(=O)OCCN(CC)CC)cc1.Cl,-44.8
4,Cl.Clc1ccccc1CSc1nnc([C@@H]2CCCN2)o1,15.1
5,COc1ccc(-c2cc(-c3ccccc3)n3ncnc3n2)cc1,-60.9
6,COc1ccc([C@H]2CC(=O)C=C(c3cccc(OCc4ccccc4)c3)C2)cc1,10.8
7,c1cncc(N=c2scc(-c3cccc4ccccc34)n2CCCn2ccnc2)c1,-56.5
8,CN(C)CCN(C(=O)c1ccc(S(=O)(=O)N(C)c2ccccc2)cc1)c1nc2cc3c(cc2s1)OCCO3.Cl,-1.95
9,COCCn1c(-c2ccc(OC)cc2)cnc1SCC(=O)Nc1cccc2ccccc12,-21.8
10,O=C(O)C(=O)O.O=C(c1cccs1)N1CCN(C2CCCCC2)CC1,-32.4
11,COc1ccc(OCC(O)Cn2c(=N)n(CCN3CCCCC3)c3ccccc32)cc1.Cl (stereo not drawn),-68.1
12,COC(CNC(=O)c1ccc2c(c1)nc(C)n2-c1cccc(C)c1)OC,0.933
13,CCOc1ccc(CN2CCNC(=O)C2CC(=O)O)cc1 (stereo not drawn),11.1
14,C/C(=N\NC(=O)C1CC1)c1ccc(N2CCOCC2)cc1,-0.403
15,COc1ccc2c(c1OC)C(=O)N(C(C)C(=O)O)C2=O (stereo not drawn),10.1
16,COc1ccc(CC2(CO)CCN(Cc3cccnc3)CC2)cc1,-40.3
17,COc1ccc2occ(C(=O)c3ccc(N)cc3)c2c1,2.02
18,CCc1c(C)nc2ncnn2c1N1CCCC(C(=O)NCc2ccc3c(c2)OCO3)C1 (stereo not drawn),-37.4
19,COc1ccc(CCN(C)CC(O)COc2ccc(C(C)=O)cc2OC)cc1OC (stereo not drawn),-21.6
20,COc1ccccc1N1CCN(C(=O)CN2C(=O)c3ccccc3C2=O)CC1,11.9
21,CCCc1oc(C(=O)O)cc1CN.Cl,5.96
22,O=C(c1cccs1)N1CCCC(c2nc3c(nnn3Cc3cccc(Cl)c3)c(=O)[nH]2)C1 (stereo not drawn),-36.6
23,Cc1ccc(C(=O)NC(=S)Nc2ccc(N3CCOCC3)cc2)cc1C,-7.53

row,SMILES,"hERG current change (%, negative = inhibition) at 10uM [%]"
1,CCn1c(SCC(N)=O)nc2sc3c(c2c1=O)CCCC3,1.24
2,CCOc1ccc(NC(=O)c2ccccc2NC(=O)CN2CCN(C(C)=O)CC2)cc1,-3.2
3,O=C(c1cn(-c2ccccc2)nc1-c1ccc(F)cc1)N1CCCCC1,-10.6
4,CC(C)c1ccc(/C=N\NC(=O)c2ccc(Cn3cccn3)o2)cc1,-42
5,Cc1cc(N2CCOCC2)nc2ccc(NC(=S)NCCN(C)C)cc12,13.7
6,COC(=O)c1cc(S(=O)(=O)N2CCC(C)CC2)ccc1F,-18
7,COc1ccc(-c2cc(C#N)nc(N3CCN(C)CC3)n2)cc1,-42.5
8,COCCn1c(=NC(=O)CN2C(=O)CCC2=O)sc2cc(S(N)(=O)=O)ccc21,-9.48
9,Cc1cccc(N2CCN(C(=O)CCNS(=O)(=O)c3ccc4c(c3)CCC(=O)N4)CC2)c1C,-44.6
10,O=c1c2[nH]c3ccccc3c2ncn1Cc1ccccn1,-0.569
11,CCC(C)n1c(SCC(=O)/C(C#N)=C(\C)N)nc2ccccc2c1=O (stereo not drawn),-15.3
12,COc1ccc(/C=N/NC(=O)c2nn(C)cc2Br)cc1CSCc1ccco1,-50.6
13,CC1CC(C)CN(CCCNC(=O)Cc2c(C(=O)O)n(C)c3ccccc23)C1 (stereo not drawn),-15.9
14,CSc1cccc(N2CC(C(=O)NCCC3=CCCCC3)CC2=O)c1 (stereo not drawn),14.1
15,Cc1ccc(C(=O)CN(C(=O)c2ccc(Cl)cc2)N2C(=O)CCC2=O)cc1,-50.7
16,O=[N+]([O-])c1ccc(Cl)c(/C=N/N2CCN(Cc3ccccc3)CC2)c1,-1.74
17,O=C(O)CCCC(=O)N(Cc1ccccc1)Cc1ccccc1,30.4
18,Cc1cc(C)c(C(=O)COC(=O)c2cc([N+](=O)[O-])ccc2N2CCOCC2)cc1C,-4.07
19,O=C(COC(=O)c1ccccc1NC(=O)c1ccco1)NC1CC1,-19
20,COc1ccc(S(=O)(=O)N(C)C)cc1NC(C)C(=O)Nc1cccc(C#N)c1 (stereo not drawn),-23.5
21,CC(=O)Nc1ccc(S(=O)(=O)N2CCCC2)cc1,12.1
22,OC(COCC(F)(F)C(F)(F)C(F)(F)C(F)F)Cn1c2ccc(Cl)cc2c2cc(Cl)ccc21 (stereo not drawn),-9.49
23,CCOC(=O)c1ccc(NC(=O)c2ccc(NC(=O)C3CCCO3)cc2)cc1 (stereo not drawn),17

row,SMILES,"hERG current change (%, negative = inhibition) at 10uM [%]"
1,CC(C)C[C@H](NC(=O)c1nc[nH]c1C(=O)NC1CCN(C(=O)OC(C)(C)C)CC1)C(=O)OCc1ccccc1,3.48
2,O=C(CCCN1C(=O)c2cccnc2C1=O)N1CC(=O)N(CCc2ccccc2)C(=O)C1,-9.44
3,O=C(CN1CCN(C(=O)C2CCCO2)CC1)Nc1cc(Cl)ccc1Cl (stereo not drawn),-61.9
4,S=C(NCc1ccco1)N1CCN(Cc2ccco2)CC1,1.76
5,O=C(NCC1CCCO1)c1cn(Cc2ccccc2)nc1-c1ccccc1 (stereo not drawn),-0.0253
6,COc1ccccc1C(=O)Nc1ccnn1C1CCN(C(=O)C2CCOC2)CC1 (stereo not drawn),-35.9
7,CC(C)c1ccc(N(CC(=O)NC(C)(C)C)C(=O)CCC(=O)Nc2nccs2)cc1,2.7
8,O=C(Cc1ccc(F)cc1)OCC(=O)c1cc2ccccc2o1,-2.43
9,Cc1ccsc1S(=O)(=O)N1CCCC(CCC(=O)NCc2ccccc2F)C1 (stereo not drawn),5.38
10,CC(NCC(O)c1ccc([N+](=O)[O-])cc1)C12CC3CC(CC(C3)C1)C2 (stereo not drawn),-69.4
11,C=CCN1C=C2C(=O)C(C)(OC(=O)C3CCCC3)C(=O)C=C2C=C1c1ccsc1 (stereo not drawn),-19.4
12,COC(=O)C1=C(C)N(CCC2=CCCCC2)C(=O)C1,1.46
13,CC(=O)Nc1ccc(Nc2ncnc3ccccc23)cc1,10.9
14,CCc1ccc(NC(=S)N(CCCN2CCN(C)CC2)Cc2cccs2)cc1,-62.5
15,CCC(C)(C)NC(=O)CSc1nc(Cc2ccccc2)nc2ccccc12,11.5
16,Cc1cnc(NC(=O)CSc2nnc(Cc3ccccc3)n2C)s1,-12.1
17,COc1ccc(CCNC(=O)C2CCCN(S(=O)(=O)c3cccc4nonc34)C2)cc1OC (stereo not drawn),10.5
18,COc1ccc(C(=O)C2CN(c3ccccc3)CC2c2ccc(Cl)cc2)cc1 (stereo not drawn),-4.84
19,O=C(COc1ccccc1Cl)Nc1ccc(CN2CCCCC2)cc1,-33.7
20,CC[n+]1c(/C=C/C=C/N(C(C)=O)c2ccccc2)sc2ccccc21.[I-],-69.8
21,COC(=O)C1Sc2[nH]c(=O)sc2C2c3ccccc3OC(=O)C12 (stereo not drawn),-22.6
